Assay outcomes (PubChem)
TRHR agonist: qHTS for Small Molecule Agonists and Allosteric Enhancers of Human TRH Receptor: Primary Screen for Agonists; Thyrotropin-releasing hormone receptor (Homo sapiens), P34981; TRHR cells, calcium flux fluo-8, FDSS agonist mode; activation, % at 2 µM; 0.18% of 360,000 active; note: 0% is about no effect
Target sequence (P34981 whole entry, looked up): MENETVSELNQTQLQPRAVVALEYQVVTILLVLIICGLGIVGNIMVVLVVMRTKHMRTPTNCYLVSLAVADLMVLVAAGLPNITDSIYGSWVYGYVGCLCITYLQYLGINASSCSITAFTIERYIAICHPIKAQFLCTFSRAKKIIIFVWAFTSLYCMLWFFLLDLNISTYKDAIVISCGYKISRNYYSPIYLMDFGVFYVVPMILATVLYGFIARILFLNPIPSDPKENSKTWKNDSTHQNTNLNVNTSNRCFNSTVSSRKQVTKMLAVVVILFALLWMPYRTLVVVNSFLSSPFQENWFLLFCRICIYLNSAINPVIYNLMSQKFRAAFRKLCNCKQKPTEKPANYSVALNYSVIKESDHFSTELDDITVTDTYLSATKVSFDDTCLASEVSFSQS
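Agonist-mode FDSS calcium read (Ex 480/Em 530, 1 s cycles) in 1536-well TRHR cells with fluo-8 dye, after 10-cycle baseline and 23 nL compound addition; TRH at EC20 (10 nM final) added afterwards for the enhancer phase.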
TRHR PAM: qHTS for Small Molecule Agonists and Allosteric Enhancers of Human TRH Receptor: Primary Screen for Enhancers; AID 493056, 2011; enhancement, % at 2 µM; Thyrotropin-releasing hormone receptor (Homo sapiens), P34981; TRHR cells, fluo-8 calcium fluorescence, EC20 TRH enhancement; 0.66% of 360,000 active; in the data active = enhancement above about 30%; note: 0% is about no effect
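TRHR-expressing cells loaded with fluo-8 calcium dye were read kinetically (ex 480/em 530) during compound addition, then stimulated with an EC20 of TRH (10 nM final). Enhancement of the Gq-mediated intracellular calcium response was scored.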
D1 antagonist: Antagonist of Human D 1 Dopamine Receptor: qHTS; AID 504652, 2011; D(1A) dopamine receptor (Homo sapiens), P21728; 3.2% of 360,000 active; activity change, negative = inhibition, % at 10 µM; HEK293 TREx D1 cells, calcium flux, dopamine EC80; stronger effect = lower value; in the data active = activity change below about -30%; note: % is set by controls: 0 for no effect and ±100 for the full control effect
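Tetracycline-induced HEK293 T-REx cells with force-coupled D1 receptor were loaded with a no-wash calcium dye. Compound was added after a 10 s baseline and read kinetically for 180 s; EC80 dopamine was then added and calcium flux followed another 180 s.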
D1 potentiator: Potentiators of Human D1 Dopamine Receptor: qHTS; D(1A) dopamine receptor (Homo sapiens), P21728; HEK293 TREx D1 cells, calcium flux, dopamine EC20 potentiation; potentiation, % at 10 µM; 0.036% of 360,000 active; in the data active = potentiation above about 30%; note: 0% is about no effect
D1 ag: Allosteric Agonists of the Human D1 Dopamine Receptor: qHTS. D(1A) dopamine receptor (Homo sapiens), P21728. HEK293 T-REx D1 cells, calcium flux, agonist mode. activation, % at 2 µM. 1% of 360,000 active. AID 504660, 2011; note: 0% is about no effect
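Inducible HEK293 T-REx D1 cells, force-coupled to calcium signalling, were plated at 4000 cells/well with tetracycline and held overnight at 30 C. After no-wash calcium dye loading, compound-evoked calcium rise over 180 s flagged agonists.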
* marks the source's active call; other numbers are inactive results; x = no result shown. Sampled rows, rich in hits. Any-hit rate of the full collection: about 4.7%. Cut-off read from the data, not from the text of the source, unless noted: active = activation above about 30%; inactive = the rest.

SMILES	TRHR agonist	TRHR PAM	D1 antagonist	D1 potentiator	D1 ag
COc1ccc(C)cc1NC(=O)Nc1cccc(-c2noc(C)n2)c1	0	14	-14	-2	0
Cc1cc(C)c(NC(=O)CCN2C(=O)c3ccccc3Sc3ncccc32)c(C)c1	0	-2	5	3	-1
CS(=O)(=O)N(Cc1ccccc1)c1ccc(C(=O)Nc2ccccc2C(=O)O)cc1	-1	1	7	18	1
CC(=O)c1cccc(N(C(=O)Cn2nnc3ccccc32)C(C(=O)NCc2ccccc2)c2ccc(F)cc2)c1 (stereo not given)	-1	7	7	0	9
COc1ccc(N/C=C/c2nc(SC)nnc2C)cc1	9	-1	1	-1	22
C[C@@H](NC(=O)C1(c2ccccc2)CCN(C(=O)OC(C)(C)C)CC1)C(=O)N[C@@H](C(=O)O)c1ccccc1	-1	7	-52*	-3	1
O=C(NCc1ccon1)C1CCC(=O)N(Cc2cccc(C(F)(F)F)c2)C1 (stereo not given)	2	2	7	-7	0
COc1ccc(CNC(=O)CC2Sc3ccccc3NC2=O)cc1 (stereo not given)	0	-4	-9	0	5
CCCCCCCNC(=O)C1(CC2CC(c3ccccc3)=NO2)CCN(C(=O)c2ccccc2)CC1 (stereo not given)	0	-8	-4	-4	6
CN(C)c1ccc(C(CNC(=O)c2ccccc2F)N2CCc3ccccc32)cc1 (stereo not given)	-1	-3	-2	0	1
Oc1ccc(/C=N/Nc2nn3cnnc3c3ccccc23)cc1	1	9	-51*	-1	0
Cc1ccc(C2=Nc3ccccc3NC(c3ccncc3)=N2)cc1	-3	12	-3	1	1
COc1ccc(NC(=O)N(C2CCCCC2)C(C)c2ccco2)c(OC)c1 (stereo not given)	0	-19	-78*	-18	1
CC(=O)N1CCCc2cc(S(=O)(=O)N3CCCC(C(=O)N4CCN(c5ccccc5F)CC4)C3)ccc21 (stereo not given)	0	1	-39*	-4	3
COc1cc(OC)c(NC(=O)C(CC(C)C)N2Cc3ccccc3C2=O)cc1Cl (stereo not given)	2	13	6	0	-1
COc1ccccc1CNC(=O)c1nn(C)c2c1CS(=O)(=O)c1ccccc1-2	-1	-19	-28	-11	2
CCOC(=O)c1ccccc1NC(=O)CN(c1ccc(OCC)cc1)S(C)(=O)=O	0	35*	-21	-2	1
CSc1ccccc1OC1CCN(Cc2ccccc2)CC1	0	13	-88*	-8	15
O=C(O)c1ccc(Cl)c(NCc2ccncc2)c1	1	11	-8	0	4
Cc1nnc(NC(=O)CSc2ncnc3c2cnn3-c2ccccc2C)s1	0	6	-5	-4	3
Cc1ccc(N2CCN(C(=S)Nc3ccc(Cl)cc3)CC2)cc1	1	10	-4	-2	4
Cc1ccccc1-n1nnnc1SC(C)C(=O)Nc1ccc(N2CCN(C)CC2)cc1 (stereo not given)	0	7	-68*	-10	14
Cc1ccc(C)c(CN2C(=O)c3ccccc3S(=O)(=O)c3ccc(C(=O)N4CCN(c5ccccc5)CC4)cc32)c1	0	12	-2	-3	2
COc1ccccc1NC(=O)CC1C(=O)NCCN1C(=O)Nc1ccc(Cl)c(Cl)c1 (stereo not given)	1	-11	-30*	-5	4
O=C(Nc1cccc([N+](=O)[O-])c1)c1cnccn1	-2	12	-59*	-2	4
SMILES	TRHR agonist	TRHR PAM	D1 antagonist	D1 potentiator	D1 ag
Cc1ccc(CNC(=O)C2CCC(=O)N2Cc2ccccc2Cl)cc1 (stereo not given)	0	5	-4	-2	3
CN(C)CCCNS(=O)(=O)c1cc(Cl)ccc1Cl	1	4	18	-7	3
CC(C)CC1C(C#N)=C(N)SC(N)=C1C#N	-1	4	-9	-3	38*
COc1cccc(OCCn2cc(C(=O)c3ccco3)c3ccccc32)c1	-1	-1	-1	-7	50*
Brc1ccccc1OCCNCc1ccccc1	0	5	-75*	-16	13
COc1cc(-c2nc(SCC(=O)Nc3ccc(C)cc3)c(-c3ccc(F)cc3)[nH]2)cc(OC)c1OC	-1	6	-35*	-5	4
CCOc1ccccc1NC1=CC(=O)CC(c2ccccc2)C1 (stereo not given)	-1	-1	-31*	3	4
Cc1cc(CNC(=O)C2CCC(=O)N(Cc3cccc(C(F)(F)F)c3)C2)no1 (stereo not given)	0	31*	5	1	1
CN1CCN(C(=O)c2cc3ccccc3oc2=O)CC1	0	-2	-6	-4	2
Cc1ccc(C)c(NC(=O)Cn2c(=O)n(CCC(C)C)c(=O)c3cccnc32)c1	0	2	-43*	-7	0
Cc1ccc(N/N=C(\C#N)C(N)=S)c(C)c1	3	-3	-35*	-12	37*
NC(=O)NC(=O)C(c1ccccc1)N1CCN(S(=O)(=O)Cc2ccccc2)CC1 (stereo not given)	0	-2	-31*	x	7
N#CN/C(=N\S(=O)(=O)c1ccccc1)c1ccccc1	1	37*	-1	-1	4
Cc1ccc(C2=NN(CC(=O)NCCc3ccccc3)C(=O)CC2)cc1	-1	1	2	0	-3
Cc1ccc(S(=O)(=O)CCC(=O)c2cccc([N+](=O)[O-])c2)cc1	-1	-3	-32*	-12	4
CCCOc1ccccc1-c1nc(SCC(=O)c2ccccc2)n[nH]1	-2	-4	-1	-1	8
COc1ccccc1N1CCN(/N=C\c2sccc2C)CC1	0	-6	-43*	-4	5
Cc1nn(-c2ccccc2)c2sc(C(=O)Nc3cccc(Br)c3)cc12	2	2	7	-1	11
Fc1ccc2c(c1)-c1nc(-c3ccccc3)cc(-c3ccccc3)c1CO2	1	4	3	3	-1
